Only some compounds are listed: those with a hit (about 19% of all), similar ones and a draw of the others.
TDP1 cell noCPT = qHTS for Inhibitors of human tyrosyl-DNA phosphodiesterase 1 (TDP1): qHTS in cells in absence of CPT; DT40 Tdp1-/- hTDP1 cells, no CPT, ATP luminescence, 48 h; Potency, µM (highest dose often 46.2 µM), inactives show top-dose activity change, negative = growth inhibition, most hits filed as inhibitors; 15% of 420,000 active; AID 686978, 2013; also: potency is read from the fitted curve at half-maximal effect; % is scaled to controls: 0 for no effect and ±100 for the full control effect; nearly all actives have a fitted effect of over 55% in size
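Camptothecin absent (DMSO only). Human TDP1-complemented DT40 knockout cells, 400 cells/well, 37 °C for minimum 48 hr; ATP measured via CellTiter-Glo, 30 min dark incubation, luminescence.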
HepG2 viability = HepG2 cytotoxicity, counter-screen for TGF-b inhibitors; HepG2 CAGA-GFP viability, ATP luminescence, 18 h; Potency, µM (doses to about 46.1 µM), inactives show at the highest dose activity change, negative = cytotoxicity, actives largely listed as cytotoxic; 0.76% of 410,000 active; AID 588856; also: potency is read from the fitted curve at half-maximal effect
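HepG2 CAGA-GFP cells (1000/well, DMEM with 1% FBS) received compound, then TGF-beta at 500 pg/mL final, and were incubated 18 hours at 37 degrees C. Viability was read by CellTiter-Glo luminescence. Media-only wells were set as complete cell-killing and DMSO as no toxicity.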
IL1B secr inh = inhibitors of inflammasome signaling (IL-1 beta secretion); THP-1 LPS/ATP IL-1B secretion, AlphaLISA, 16 h; stronger effect = lower value; activity change, % at 57.5 µM; 4.7% of 360,000 active; AID 743279; in the data active = activity change below about -50%; inconclusive = mostly about -30% to -49%; also: % is scaled to controls: 0 for no effect and ±100 for the full control effect
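THP-1 cells pretreated 1 hr with compounds (up to 57.5 uM final), then stimulated with LPS (250 ng/mL final) plus ATP (1.25 mM final); secreted IL-1B measured by AlphaLISA after 16 hr, decreased signal indicating inhibition.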
TDP1 cell CPT = growth inhibition of DT40 Tdp1-/-;hTDP1 cells with camptothecin (screen for TDP1 inhibitors); chicken DT40 Tdp1-/-;hTDP1 cells + 20 nM CPT, ATP luminescence, 48 h; 12% of 420,000 active; AID 686979; Potency, µM (highest dose often 46.2 µM), inactives show at the top dose activity change, negative = growth inhibition, usual class: inhibitors; also: potency is read from the fitted curve at half-maximal effect; % is scaled to controls: 0 for no effect and ±100 for the full control effect; nearly all actives have a fitted effect of over 55% in size
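Cell growth measured by CellTiter-Glo luminescence after a minimum 48 h, 37 C compound exposure with 20 nM CPT in Tdp1-knockout DT40 cells stably expressing hTDP1, seeded 400/well; qHTS titration format.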
S-ASM inh = inhibitors of human secretory acid sphingomyelinase; P17405; placental ASM, HMU-PC fluorogenic substrate, 60 min; Potency, µM (titrated, usually from 57.5 µM), inactives show top-dose activity change, negative = inhibition, most hits filed as inhibitors; 0.006% of 340,000 active; AID 504937; also: potency is read from the fitted curve at half-maximal effect
Target sequence (P17405 47-631 limits assumed): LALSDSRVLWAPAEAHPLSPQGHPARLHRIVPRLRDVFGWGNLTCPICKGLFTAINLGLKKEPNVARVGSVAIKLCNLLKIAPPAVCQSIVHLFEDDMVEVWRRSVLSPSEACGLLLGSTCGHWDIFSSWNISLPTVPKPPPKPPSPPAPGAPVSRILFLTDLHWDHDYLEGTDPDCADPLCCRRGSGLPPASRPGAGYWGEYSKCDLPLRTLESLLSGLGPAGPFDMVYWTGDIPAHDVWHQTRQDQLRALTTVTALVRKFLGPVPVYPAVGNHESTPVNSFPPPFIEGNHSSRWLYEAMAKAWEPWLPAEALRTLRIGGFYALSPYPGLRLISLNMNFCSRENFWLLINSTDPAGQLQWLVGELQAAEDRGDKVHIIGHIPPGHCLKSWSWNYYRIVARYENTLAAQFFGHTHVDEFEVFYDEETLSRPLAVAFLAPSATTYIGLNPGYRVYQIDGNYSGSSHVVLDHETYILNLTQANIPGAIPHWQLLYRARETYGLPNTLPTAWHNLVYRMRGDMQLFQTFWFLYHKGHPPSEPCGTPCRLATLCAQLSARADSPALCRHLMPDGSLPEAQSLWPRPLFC
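qHTS format. ASM enzyme prepared from human placenta hydrolyses the fluorogenic substrate HMU-PC0 (9 uM final) over 60 min at 37 °C after a 10 min compound preincubation.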
TGFb inhibitor = TGF-b pathway inhibition; HepG2 CAGA-GFP TGF-b/SMAD3 reporter, GFP fluorescence, 18 h; TGF-beta stimulated, 500 pg/mL final; Potency, µM (highest dose often 46.1 µM), inactives show at the highest dose activity, negative = inhibition, most hits filed as inhibitors; 1.2% of 410,000 active; AID 588855; also: potency is read from the fitted curve at half-maximal effect; % is scaled to controls: 0 for no effect and ±100 for the full control effect; nearly all actives have a fitted effect of over 65% in size
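Using HEPG2 CAGA-GFP reporter cells at 1000 cells/well, we pinned test compounds, stimulated with recombinant TGF-beta (500 pg/mL final) and measured total well GFP after 18 h.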
Active calls of the source: *; u = inconclusive; x = not tested or not shown. Unless noted, calls follow the shape of the dose curve; as a rule, active = well fitted curve in the direction sought with a large enough effect; inconclusive = small, poorly fitted or top-dose-only effect, or another doubt; inactive = no such curve, though single readings can be large; an effect the other way counts as inactive or inconclusive.

SMILES | TDP1 cell noCPT | HepG2 viability | IL1B secr inh | TDP1 cell CPT | S-ASM inh | TGFb inhibitor
Cc1ccc(/C=N/Nc2cn[nH]c(=O)n2)o1 | -4.1% | -20.6% | 9.4 | -0.4% | -1.1% | -6.1%
Oc1ccccc1-c1cc(C(F)(F)C(F)F)[nH]n1 | u | -36.3% | -4.7 | u | -8.3% | 11.2µM*
O=C(C[n+]1ccncc1)c1ccc2ccccc2c1 | u | -3.0% | x | -13.9% | x | 0.5%
Cc1cc(/C=N/NC(=O)c2ccccc2F)c(C)n1-c1ccccc1 | 2.2% | -6.6% | -24.9 | -18.3% | -1.2% | -18.7%
Cn1nnnc1SCC1=C(C(=O)O)N2C(=O)[C@@H](NC(=O)[C@H](OC=O)c3ccccc3)[C@H]2SC1 | -8.5% | x | x | -4.0% | x | x
C=C1CCC2[C@](C)(CO)[C@H](O)CC[C@@]2(C)[C@@H]1C/C=C1\C(=O)OC[C@H]1O (stereo partly specified) | 4.61µM* | 8.7% | -87.7* | 3.66µM* | -1.6% | 31.6%
CCC(=O)c1ccc(OCC(=O)OCC(=O)NCCCc2ccccc2)cc1 | 2.3% | -2.0% | 6.8 | 5.9% | -1.9% | -8.3%
Cc1ccc(-c2cc(C(=O)N3CCN(C(=O)c4ccco4)CC3)[nH]n2)cc1C | -25.7% | 3.5% | u | u | 2.5% | -4.5%
O=C(NCCc1c[nH]c2ccccc12)OCCSS(=O)(=O)O | -1.6% | -2.2% | 26.8 | 9.7% | 3.1% | -3.3%
O=C(Nc1cccc2c1CCCC2)c1cc(C2CCCCN2S(=O)(=O)c2cccs2)on1 (stereo unspecified) | 23.1µM* | -6.9% | 19.8 | 16.4µM* | x | 8.3%
CCn1c(=O)c(CCC(=O)NCC2CCCO2)c(C)c2c(C)nn(-c3ccc(C)cc3)c21 (stereo unspecified) | u | 12.3% | 33.4 | 23.1µM* | -0.1% | -7.4%
CCOc1ccccc1C(=O)N(C)CC(=O)Nc1ccc(OC)cc1 | -14.1% | -8.5% | 7.4 | 5.3% | -0.2% | -0.1%
Cc1nn2c(C)c(C(=O)NCCc3ccccc3)cnc2c1-c1ccccc1 | u | -24.3% | x | u | x | u
CC(C(=O)Nc1ccc(C(F)(F)F)cc1)N(C)CC(=O)N1CCN(Cc2ccccc2)CC1 (stereo unspecified) | u | -16.1% | -51.3* | u | 2.6% | u
O=C(Nc1ccc(Cl)cc1Cl)c1cccc(N2C(=O)C=CC2=O)c1 | 0.581µM* | -35.8% | 0.0 | 1.03µM* | -0.2% | u
COc1ccc(NC(=O)CN(C)C(=O)CSc2ccc(Br)cc2)cc1 | u | -16.9% | 19.9 | -25.6% | -1.4% | -1.8%
COCc1nnc(NC(=O)c2cccc(NC(=O)c3ccccc3)c2)s1 | 20.6µM* | -3.5% | 33.3 | u | x | -5.7%
CC(Oc1ccc(Cl)cc1)c1ccnn1S(=O)(=O)c1ccc(Cl)cc1 (stereo unspecified) | -14.5% | -20.3% | -21.3 | -12.3% | -2.5% | -20.4%
O=S(=O)(/N=C(/Sc1ccccc1)c1ccccc1)c1ccccc1 | 14.6µM* | -21.8% | -104.2* | 8.2µM* | 5.1% | -1.7%

Source: PubChem (National Center for Advancing Translational Sciences (NCATS))
